Screening data: PubChem, National Center for Advancing Translational Sciences (NCATS)
Marburg entry inh = blocks Marburg virus binding to or entry into cells. Marburg virus pseudotyped entry inhibition, cell reporter. Potency, µM (doses to about 37.8 µM), most hits filed as inhibitors. 300,000 tested, 1.8% active; calls by dose curve; tested in HEK293 cells
FMDV inh = antivirals against foot and mouth disease virus; AID 1159524; 410,000 tested, 1.2% active; FMDV antiviral cell-based qHTS; Potency, µM (doses to about 57.9 µM), usual class: inhibitors; calls by dose curve; tested in HEK293T cells; further: read-out not given here; nearly all actives have a fitted effect of over 45% in size
HCV inh = HCV inhibition. Huh7.5.1 HCVcc-Cre infection, luciferase reporter, 44 h. Potency, µM (series often up to 41.8 µM), actives largely listed as inhibitors. 340,000 tested, 3.4% active. AID 651820; active means well fitted inhibition curve with a large enough effect; inconclusive means small, poorly fitted or top-dose-only effect, or another doubt; inactive means no such curve, though single readings can be large or run the other way
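Infectious HCVcc-Cre (~0.5 moi) was added to cells just after compound, with cells seeded 4 h earlier at 1,000 per well. Luciferase activity after 44 h culture reported infection; substrate was incubated 15 min at room temperature before reading.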
Shiga toxin inh = Shiga toxin inhibition; inhibition, % at 38.7 µM; 290,000 tested, 9.2% active; Vero cells, Shiga toxin protein synthesis inhibition reporter; in the data active means inhibition mostly above about 28%, no sharp cut-off; inactive means mostly below about 43%
Cycloheximide cs = affects cycloheximide protein synthesis inhibition readout, counter-screen; cell reporter, cycloheximide protein synthesis inhibition counterscreen; 300,000 tested, 12% active; max response, %; in the data active means max response mostly above about 13%, no sharp cut-off; inactive means mostly below about 14%; further: read at 38.3 µM for the half of the compounds with a filed dose
Lassa entry inh = Lassa virus entry inhibition; Lassa virus pseudotype entry inhibition, cell reporter; Potency, µM (top dose mostly 37.9 µM), most hits filed as inhibitors; 300,000 tested, 1.2% active; AID 540256; calls by dose curve; tested in HEK293 cells; further: nearly all actives have a fitted effect of over 50% in size
Large screens that a line does not name were inactive. This is a sample that favours compounds with a hit; in the whole collection about 13% have one here.

CC(C)N1C(=O)S/C(=C/c2ccccc2OCc2ccc(C(=O)O)cc2)C1=O	Shiga toxin inh 31.9
CCCOc1ccc(CSC2=NCCN2)cc1[N+](=O)[O-]	none
COC(=O)c1c(SC)nc2ccccc2c1OCc1ccc(Br)cc1	none (no result: HCV inh, Shiga toxin inh, Cycloheximide cs)
O=[N+]([O-])c1cc(-c2nnc(N3CCOCC3)c3ccccc23)ccc1N1CCOCC1	FMDV inh inconclusive, HCV inh inconclusive (no result: Marburg entry inh, Lassa entry inh)
NC1=NC(=O)/C(=C\c2cccs2)S1	none
COc1cc(/C=N/NC(=O)c2cccc(NC(=O)c3ccccc3Cl)c2)ccc1O	none
COc1cccc(CNC(=O)CCC2CCCN(C(=O)CCC(F)(F)F)C2)c1 (stereo not drawn)	Marburg entry inh inconclusive
Cc1ccc(S(=O)(=O)N2CCC(=O)N(C(COCc3ccc(C(F)(F)F)cc3)C(C)C)CC2)cc1 (stereo not drawn)	Marburg entry inh inconclusive, FMDV inh inconclusive, Lassa entry inh 13µM
CSCCC(NC(=O)c1ccoc1C)C(=O)O (stereo not drawn)	none (no result: FMDV inh)
[N-]=[N+]=N[C@@H](CCN1CC[C@H](NC(=O)OCc2ccccc2)CCC1=O)c1ccccc1	none (no result: Marburg entry inh, Lassa entry inh)
O=C(NCC(=O)N1CCN(c2ccccc2)CC1)c1ccccc1	Shiga toxin inh 53.4, Cycloheximide cs 10.7
CC(=O)c1cc2c(cc1NC(=O)CCCC(=O)O)OCO2	none
COc1ccc(NC(=O)c2ccc(OC(F)F)cc2)cc1Cl	HCV inh inconclusive, Shiga toxin inh active, Cycloheximide cs 47, Lassa entry inh inconclusive
CCN(CC)S(=O)(=O)c1ccc(/C=C/C(=O)Nc2ccc(F)cc2F)cc1	FMDV inh inconclusive, HCV inh inconclusive, Shiga toxin inh 63.7, Cycloheximide cs 31.6 (no result: Lassa entry inh)
CC(C)(C)C(=O)O[C@H]1CC[C@@]2(C)C(=CC(=O)C3C2CC[C@]2(C)C(=O)[C@H](O)CC32)C1 (stereo partly drawn)	Marburg entry inh inconclusive, Lassa entry inh inconclusive (no result: Shiga toxin inh, Cycloheximide cs)
Cc1ccc(NC(=S)N2CCC(c3ccc(C)cc3)C2)cc1 (stereo not drawn)	HCV inh inconclusive, Shiga toxin inh 97.9, Cycloheximide cs 45.6 (no result: Marburg entry inh, Lassa entry inh)
O=C(CCc1ccccc1)NCCS(=O)(=O)N1CCN(c2ccccc2)CC1	HCV inh inconclusive (no result: Shiga toxin inh, Cycloheximide cs)
O=C(CNS(=O)(=O)c1ccc(Br)cc1)N1CCN(Cc2ccccc2)CC1	HCV inh inconclusive
O=C(/C=C/c1cccs1)N1CCOCC1	none
COc1ccc(NC(=O)c2scc(S(=O)(=O)C(C)C)c2N)cc1	Marburg entry inh inconclusive, Shiga toxin inh 75, Cycloheximide cs 35, Lassa entry inh inconclusive
O=C(c1ccc(CSc2nc3ccncc3[nH]2)cc1)N1CCCCCC1	FMDV inh inconclusive, Cycloheximide cs 17.8 (no result: Marburg entry inh, Lassa entry inh)
COCC(C)n1c(SCC(=O)NC(=O)Nc2ccc3c(c2)OCCO3)nc2ccccc2c1=O (stereo not drawn)	Shiga toxin inh 65, Cycloheximide cs 33 (no result: FMDV inh)
CNC(=O)NC(=O)C(NC1CCCc2ccccc21)c1ccccc1 (stereo not drawn)	Marburg entry inh inconclusive
Cc1cccc2c(C(=O)N3CCN(C(=O)c4ccco4)CC3)cc(-c3cccc(Br)c3)nc12	Marburg entry inh inconclusive, FMDV inh 18µM, HCV inh inconclusive, Lassa entry inh inconclusive
CC(Cc1ccsc1)NC(=O)CCc1nnc(COc2ccccc2)o1 (stereo not drawn)	Cycloheximide cs 19, Lassa entry inh inconclusive
COc1ccc(CN2CCN(Cc3ccccc3)CC2)c(OC)c1	Marburg entry inh 18µM (no result: HCV inh)
CC(=Nc1ccc(C)c(C)c1)C1=C(O)CCC1=O	Marburg entry inh inconclusive, Shiga toxin inh 140.3, Cycloheximide cs 61.4
COc1ccc(C(=O)Nc2ccccc2C(=O)N/N=C/c2cccc3ccccc23)cc1	Marburg entry inh inconclusive, FMDV inh 0.32µM, Shiga toxin inh 119, Cycloheximide cs 31, Lassa entry inh inconclusive
O=C1CCN(C(=O)c2ccccc2)c2ccccc21	none (no result: Marburg entry inh, HCV inh, Shiga toxin inh, Cycloheximide cs, Lassa entry inh)
CN(C)CCNc1cccc2sc3ccc(O)cc3c(=O)c12	none (no result: Marburg entry inh, HCV inh, Shiga toxin inh, Cycloheximide cs, Lassa entry inh)
COc1ccc(OCC(O)CN2CCCCCC2)cc1 (stereo not drawn)	none
O=S1(=O)CCN(Cc2csc(-c3cccs3)n2)CC1	Shiga toxin inh 68.5, Cycloheximide cs 31.5, Lassa entry inh inconclusive
c1ccc(N2CCN(c3ncnc4sc5c(c34)CCC5)CC2)cc1	Marburg entry inh inconclusive, HCV inh 10µM
Cc1ccc(NS(=O)(=O)c2ccc(C(=O)N3CCCC(C(F)(F)F)C3)cc2)cc1 (stereo not drawn)	Marburg entry inh inconclusive (no result: Shiga toxin inh, Cycloheximide cs)
C[C@H](CO)N1C[C@H](C)[C@@H](CN(C)C(=O)NC2CCCCC2)Oc2c(NS(=O)(=O)c3ccccc3)cccc2C1=O	none (no result: Marburg entry inh, Shiga toxin inh, Cycloheximide cs, Lassa entry inh)
COC(=O)c1ccccc1NC(=S)NC(=O)c1ccc2c(c1)OCO2	none
CCN(CC)S(=O)(=O)c1ccc(/C=C/C(=O)Nc2ccc(N3CCOCC3)cc2)cc1	FMDV inh inconclusive, HCV inh 12.6µM (no result: Lassa entry inh)
COc1ccc2nc3ccccc3nc2c1	Shiga toxin inh 69.1, Cycloheximide cs 39.8 (no result: Marburg entry inh, Lassa entry inh)
Cc1[nH]n(-c2ccccc2)c(=O)c1C(=O)Nc1ccccc1	Cycloheximide cs 16
CC1CN(c2ncnc3c2c(-c2ccccc2)cn3-c2ccc(F)cc2)CC(C)O1 (stereo not drawn)	Marburg entry inh inconclusive, FMDV inh inconclusive, HCV inh 10µM, Lassa entry inh inconclusive
Cc1cc(=O)oc2c(CN3CCOCC3)c(O)ccc12	none (no result: Marburg entry inh, Shiga toxin inh, Cycloheximide cs, Lassa entry inh)
Fc1ccc(C2=NOC(c3nnc(-c4ccccc4)o3)C2)cc1 (stereo not drawn)	none (no result: Marburg entry inh, Lassa entry inh)
CCOc1ccc(Nc2cc(C)nc(N3CCOCC3)n2)cc1	none
COc1ccc(CC(=S)NCCc2ccccc2)cc1	Cycloheximide cs 14 (no result: Marburg entry inh, Shiga toxin inh, Lassa entry inh)
CCCCSc1nc(-c2ccc(OC)cc2)ccc1C#N	Marburg entry inh inconclusive (no result: HCV inh, Shiga toxin inh, Cycloheximide cs)
CCc1cc(CC)c(/C=N/NC(N)=O)c(CC)c1	HCV inh 11.2µM (no result: Marburg entry inh, Lassa entry inh)
Fc1cccc(Nc2c3c(nc4ccccc24)CCC3)c1	Lassa entry inh inconclusive
CC[C@]12CCCN3CCc4c(n(c5ccccc45)C(=O)C1)[C@@H]32	HCV inh 6.31µM (no result: Marburg entry inh, Shiga toxin inh, Cycloheximide cs, Lassa entry inh)
Cc1cccc(N=C2c3cc([N+](=O)[O-])ccc3-c3c2cc([N+](=O)[O-])cc3[N+](=O)[O-])c1	Marburg entry inh inconclusive, FMDV inh inconclusive, HCV inh 7.1µM (no result: Shiga toxin inh, Cycloheximide cs)
COc1ccc(C(C)=O)cc1COc1cccc2cccnc12	none (no result: Marburg entry inh, Shiga toxin inh, Lassa entry inh)
Cc1c(C(=O)NCCc2ccccc2)oc2ccc(S(=O)(=O)N3CCOCC3)cc12	HCV inh inconclusive, Cycloheximide cs 15, Lassa entry inh inconclusive
COC(=O)c1nn(-c2ccccc2)nc1-c1nn(-c2ccccc2)nc1C(=O)OC	none
CC(=O)OCC1=C[C@@H]2OC(=O)C3=CO[C@@H](O[C@@H]4O[C@H](CO)[C@@H](O)[C@H](O)[C@H]4O)[C@H]1[C@@H]32	none (no result: Marburg entry inh, Shiga toxin inh, Cycloheximide cs, Lassa entry inh)
Cc1ccc(S(=O)(=O)NNC(=S)NCCc2ccccc2)cc1	none (no result: Marburg entry inh, Lassa entry inh)
Cc1ccc(C(=O)CCC2CCCC2=O)cc1 (stereo not drawn)	Shiga toxin inh 53, Cycloheximide cs 50, Lassa entry inh inconclusive
NNc1nc2ccccc2c(=O)n1Cc1ccccc1	Marburg entry inh inconclusive, Shiga toxin inh 43, Cycloheximide cs 29
O=[N+]([O-])c1ccc(NN=C2CCCCC2)c([N+](=O)[O-])c1	none (no result: Shiga toxin inh, Cycloheximide cs)
